Measurements: PubChem BioAssay (EPA / NIEHS)
Calls of active or inactive are those of the source. How the source made its calls: active means hit-call score of the fitted dose curve at least 0.9, where 1 is the maximum; inactive means score below 0.9.

read-out: matrix metalloproteinase-3 (MMP3), MMP3 (gene 4314); assay: LTEA_HepaRG_MMP3: Life Technologies and Expression Analysis (LTEA) Assay for matrix metalloproteinase-3 (MMP3) using HepaRG (AID 2283519); settings: mRNA level, 48 h; actives raise or lower the signal
Procedure: LTEA_HepaRG is a cell based, multiplexed-readout assay that uses HepaRG, a human liver cell line, with measurements taken at 48 hours after chemical dosing on a 96-well plate.LTEA_HepaRG_MMP3 is one of 102 assay component(s) measured in the LTEA HepaRG cell culture assay. It is a marker of Fibrosis.Data from the assay component LTEA_HepaRG_MMP3 was analyzed into 1 endpoint. This assay endpoint, LTEA_HepaRG_MMP3, was analyzed with bidirectional fitting relative to DMSO as the negative control and baseline of activity. Using a type of inducible reporter, measures of mRNA induction for gain or loss-of-signal activity can be used to understand regulation of transcription factor activity. To generalize the intended target to other relatable targets, this assay endpoint is annotated to the protease intended target family, where the subfamily is matrix metalloproteinase.
A total of 1060 chemcials from the ToxCast library were tested in eight-point concentration-response experiments. Cell culture and cytotoxicity assays were conducted at Thermo Fisher Scientific's Custom Services facility (Madison, WI). A single lot of human HepaRG cells (Thermo Fisher Scientific, Frederick, MD) was used for the cell culture experiments. 96-well format collagen type I coated plates of human HepaRG cells were prepared using established methods. Briefly, cryopreserved HepaRG cells were thawed, plated at a density of approximately 100,000 cells/well in HepaRG Thaw, Plate, and General Purpose media (HPRG770, Thermo Fisher Scientific), and incubated for 48 hours. 0.5% DMSO was selected as vehicle control to balance the requisite need of DMSO in HepaRG cultures to maintain differentiation (for example, baseline metabolism, proportions of hepatocytes vs. cholangiocytes), while enabling further hepatic receptor pathway activation (for example, PXR and CAR) in response to chemical exposure. 48 hours after plating, the culture medium was replaced with HepaRG Serum-Free Incudtion Media. Cells were exposed to each test chemical in duplicate and maintained in CO2 incubators for another 48 hours. Chemical plates were thawed to room temperature and 200x concentrations of treatment groups were prepared. 8-point conentration-reponse curves were made with the highest exposure at 100 uM, followed by half-log dilutions, all in 0.5% DMSO. Each test plate contained variouse controls, induction positive controls (1mM phenobarbital), cytotoxicity positive controls ([…] aflatoxin B1), vehicle controls (0.5% DMSO), and total lysis controls (0.5% DMSO). Cell morphology images were taken using an Essen IncuCyte FLR automated microscope, with six 96-well plates imaged in about 24 minutes. Images were captured and exported and JPEG files. Spent culture media was transfered to black-well plates for the LDH assay, and remaining media was sorted at -80 C for later use. Cells were treated with RLT buffer and frozen until shipped for gene expression analysis. Total RNA was isolated from the cell suspension in 75 uL of Buffer RLT (Qiagen, Germantown, MD 20874) by Quintiles/Expression Analysis (Durham, NC) using a custom isolation procedure. Total RNA from each plate well was transferred to a preamplification plate. Fluidigm's 96.96 Dynamic ArrayTM (Fluidigm, Amsterdam, the Netherlands) technology was used for gene expression analyses by quantitative reverse transcription polymerase chain reaction (qRT-PCR, performed by Quintiles/Expression Analysis, Durham, NC)89. Standard TaqManTM Assays (Applied Biosystems/ThermoFisher Scientific, Foster City, CA) were used to assess the expression of 93 genes selected based on their selectivity and sensitivity to important hepatic receptors known to be modulated by environmental chemicals; importance in human hepatocyte functionality; and hepatotoxicity. […]

SMILES | outcome | AC50
Cc1cc2c3c(c1)C(c1ccccc1)=N[C@@H](NC(=O)c1ccncc1)C(=O)N3CC2 | inactive | –
CCCCCCCCOC(=O)c1ccccc1C(=O)OCCCCCCCC | inactive | –
CC1=C2C[C@H]3[C@@H](CC=C4C[C@@H](O)CC[C@@]43C)[C@@H]2CC[C@]12O[C@@H]1C[C@H](C)CN[C@H]1[C@H]2C | inactive | –
c1cc2ccc3cccc4ccc(c1)c2c34 | inactive | –
CCC(C)(c1ccc(O)cc1)c1ccc(O)cc1 | inactive | –
O=C(N[C@H]1CN2CCC1CC2)c1cc2ccoc2cn1 | inactive | –
Cc1cc(-c2ccc(N)c(C)c2)ccc1N | inactive | –
CN(C)CCO | inactive | –
C=CC(=O)NCNC(=O)C=C | inactive | –
COc1ccc(O)c(C(C)(C)C)c1 | inactive | –
O=C(O)C(F)(F)C(F)(F)C(F)(F)C(F)(F)C(F)(F)C(F)(F)C(F)(F)C(F)(F)F | inactive | –
Nn1cnnc1 | inactive | –
COS(=O)(=O)OC | inactive | –
CCCCCCOC(=O)c1ccccc1C(=O)OCCCCCC | inactive | –
CCC(C)(CC)c1cc(NC(=O)c2c(OC)cccc2OC)on1 | inactive | –
O=S(=O)(O)C(F)(F)C(F)(F)C(F)(F)C(F)(F)C(F)(F)C(F)(F)F | inactive | –
CCCN(CCC)N=O | inactive | –
ClC(Cl)=C(c1ccc(Cl)cc1)c1ccc(Cl)cc1 | inactive | –
Cc1ccccc1[N+](=O)[O-] | inactive | –
Cc1ccc(O)c(C)c1 | inactive | –

SMILES | outcome | AC50
CCOC(=O)C(O)(c1ccc(Cl)cc1)c1ccc(Cl)cc1 | inactive | –
CCSC(=O)N(CC)C1CCCCC1 | inactive | –
CC(C)C(=O)OCC(C)(C)C(OC(=O)C(C)C)C(C)C (stereo not given) | inactive | –
CCNc1nc(NC(C)C)nc(SC)n1 | inactive | –
O=S(=O)(O)C(F)(F)C(F)(F)C(F)(F)C(F)(F)F | inactive | –
Oc1ccc(Cl)cc1Cl | inactive | –
C1CC2OC2CC1C1CO1 (stereo not given) | inactive | –
ClC1=C(Cl)[C@]2(Cl)[C@@H]3[C@@H]4C[C@@H]([C@H]5O[C@@H]45)[C@@H]3[C@@]1(Cl)C2(Cl)Cl | inactive | –
Cc1ccccc1O | inactive | –
NS(=O)(=O)C(F)(F)C(F)(F)C(F)(F)C(F)(F)C(F)(F)C(F)(F)C(F)(F)C(F)(F)F | – | 50 µM (active)
Oc1ccc(C(c2ccc(O)cc2)(C(F)(F)F)C(F)(F)F)cc1 | – | 76.6 µM (active)
CCCCCCCCCc1ccc(O)cc1 | inactive | –
C[C@]12CCC(=O)C=C1CC[C@@H]1[C@@H]2CC[C@@]2(C)[C@H]1CC[C@]2(C)O | – | 0.948 µM (active)
C=CC(N)=O | inactive | –
O=C(O)C(F)(F)C(F)(F)C(F)(F)C(F)(F)C(F)(F)F | inactive | –
Cc1cccc(C)c1N | inactive | –
ClC1=C(Cl)[C@]2(Cl)[C@@H]3[C@H]4C[C@H]([C@@H]5O[C@H]45)[C@@H]3[C@@]1(Cl)C2(Cl)Cl | inactive | –
Oc1c(Cl)c(Cl)c(Cl)c(Cl)c1Cl | – | 6.02 µM (active)
CC(c1ccc(O)cc1)(c1ccc(O)cc1)c1ccc(O)cc1 | inactive | –
c1ccc(-c2ccccc2)cc1 | inactive | –
